Assay outcomes (PubChem)
BLM inh = qHTS Assay for Inhibitors of Bloom's syndrome helicase (BLM); recombinant BLM DNA unwinding, fluorescence dequenching; actives 0.2% (n = 350,000); Potency, µM (titrated, usually from 56.1 µM), most hits filed as inhibitors; also: nearly all actives have a fitted effect of over 35% in size
Target sequence (P54132 whole entry, looked up): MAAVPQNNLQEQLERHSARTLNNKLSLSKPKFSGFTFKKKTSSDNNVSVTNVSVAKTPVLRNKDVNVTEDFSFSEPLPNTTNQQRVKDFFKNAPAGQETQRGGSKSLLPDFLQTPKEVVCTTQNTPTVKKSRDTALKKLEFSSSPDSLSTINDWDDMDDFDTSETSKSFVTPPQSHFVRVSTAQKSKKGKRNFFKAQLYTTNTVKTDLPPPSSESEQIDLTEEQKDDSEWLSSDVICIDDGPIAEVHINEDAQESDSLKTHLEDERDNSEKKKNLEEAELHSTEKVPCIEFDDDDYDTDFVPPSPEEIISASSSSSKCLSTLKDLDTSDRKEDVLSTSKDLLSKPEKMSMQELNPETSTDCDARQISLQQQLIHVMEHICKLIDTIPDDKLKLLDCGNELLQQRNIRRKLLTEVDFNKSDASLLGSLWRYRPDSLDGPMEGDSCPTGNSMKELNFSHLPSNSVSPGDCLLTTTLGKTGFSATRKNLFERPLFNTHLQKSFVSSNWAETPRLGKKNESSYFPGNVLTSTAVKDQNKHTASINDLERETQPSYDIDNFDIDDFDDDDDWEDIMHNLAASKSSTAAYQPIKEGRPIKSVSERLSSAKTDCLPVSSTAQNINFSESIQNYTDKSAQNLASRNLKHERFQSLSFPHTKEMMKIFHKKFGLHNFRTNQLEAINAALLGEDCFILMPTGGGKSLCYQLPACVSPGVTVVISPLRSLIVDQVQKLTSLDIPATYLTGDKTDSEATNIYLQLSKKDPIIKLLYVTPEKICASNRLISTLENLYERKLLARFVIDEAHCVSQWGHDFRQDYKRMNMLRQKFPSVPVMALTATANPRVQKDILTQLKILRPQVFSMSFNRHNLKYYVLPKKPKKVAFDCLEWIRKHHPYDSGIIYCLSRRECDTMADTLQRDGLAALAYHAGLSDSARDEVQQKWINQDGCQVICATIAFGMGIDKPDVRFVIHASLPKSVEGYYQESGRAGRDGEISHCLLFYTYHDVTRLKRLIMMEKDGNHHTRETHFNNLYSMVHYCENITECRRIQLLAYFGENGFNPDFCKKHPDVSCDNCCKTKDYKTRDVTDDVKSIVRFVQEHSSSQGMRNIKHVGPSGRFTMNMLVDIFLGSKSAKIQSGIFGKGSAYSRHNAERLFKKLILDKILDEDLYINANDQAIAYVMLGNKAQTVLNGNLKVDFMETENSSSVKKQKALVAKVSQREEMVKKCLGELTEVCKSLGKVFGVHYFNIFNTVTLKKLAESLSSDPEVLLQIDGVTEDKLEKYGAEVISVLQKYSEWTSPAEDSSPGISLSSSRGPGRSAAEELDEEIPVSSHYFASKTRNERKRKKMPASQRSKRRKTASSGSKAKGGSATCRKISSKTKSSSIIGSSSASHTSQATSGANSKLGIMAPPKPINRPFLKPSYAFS
GLS inh = qHTS for Inhibitors of Glutaminase (GLS); actives 0.21% (n = 410,000); AID 624170, 2012; Potency, µM (top dose mostly 45.5 µM), actives largely listed as inhibitors; GLS enzymatic activity, qHTS titration
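hKGA in 45 mM KH2PO4 (pH 8.2), 0.02% Tween-20 with compound, then 1mM L-Glutamine (stock as added) plus glutamate oxidase/HRP/Amplex red coupling mix. Fluorescence read initially and after 30 min at RT; signal change reflects glutamate formation.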
APE1 inh = qHTS Assay for Inhibitors of the Human Apurinic/apyrimidinic Endonuclease 1 (APE1); DNA repair nuclease/redox regulator APEX1 (Homo sapiens), P27695; Potency, µM (series often up to 65.8 µM), usual class: inhibitors; recombinant APE1, TAMRA/BHQ-2 abasic DNA cleavage fluorescence; actives 0.35% (n = 350,000); also: nearly all actives have a fitted effect of over 55% in size
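Measures dequenching upon AP-site incision of a 5'-TAMRA/3'-BHQ-2 THF-containing duplex, 50 nM; human APE1 0.75 nM after 15 min room-temperature exposure to compound; kinetic three-point read at one-minute spacing.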
PGK inhibitor = qHTS Assay to Find Inhibitors of Phosphoglycerate Kinase. Potency, µM (doses to about 57.5 µM), most hits filed as inhibitors. PGK/GAPDH coupled, Kinase-Glo luminescence, 60 min. Phosphoglycerate kinase, glycosomal (Trypanosoma brucei brucei), P07378. AID 602233, 2012. actives 0.043% (n = 380,000); also: nearly all actives have a fitted effect of over 60% in size
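Recombinant glycosomal PGK reaction used 1,3-bisphosphoglycerate generated in-well by GAPDH (100nM final) in 100mM TEA pH 7.6, 5mM MgCl2, 0.01% Tween-20. After 60 minutes at room temperature, ATP was read by Kinase-Glo Plus luminescence end-point.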
RECQ1 helicase = qHTS Assay for Inhibitors of RecQ-Like Dna Helicase 1 (RECQ1) | ATP-dependent DNA helicase Q1 (Homo sapiens), P46063 | RECQ1 DNA unwinding, red fluorescence kinetic read | Potency, µM (series often up to 57.3 µM), hits mostly inhibitors | actives 0.54% (n = 240,000) | AID 2549, 2010; also: nearly all actives have a fitted effect of over 30% in size
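RECQ1T1 50 nM; forked duplex (20 bp + 30-nt ss tails) 200 nM, ATP 2 mM final; pH 8.0, 2 mM MgCl2, 2.5 ug/ml poly(dI-dC); 15 min compound preincubation; discontinuous kinetic read over 2 h at RT.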
FEN1 inh = qHTS Assay for the Inhibitors of Human Flap endonuclease 1 (FEN1); P39748; Recombinant FEN1 flap cleavage, fluorescence, 15 min; Potency, µM (doses to about 114 µM), usual class: inhibitors; actives 0.35% (n = 390,000); AID 588795, 2011; also: nearly all actives have a fitted effect of over 65% in size
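Nuclease activity of 10 nM FEN1 was measured after 15 min of room-temperature exposure to titrated compounds, by adding 50 nM flap substrate and reading plates at 0 and 15 min.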
Hits are given with their value; [ ] = remark or other dose. Compounds with a hit are over-represented: about 0.86% of the library has one in this group of screens. Calls follow the shape of the dose curve; as a rule, active = well fitted curve in the direction sought with a large enough effect; inconclusive = small, poorly fitted or top-dose-only effect, or another doubt; inactive = no such curve, though single readings can be large; an effect the other way counts as inactive or inconclusive.

For CSCC[C@H](NC(=O)[C@H](CC(C)C)NC(=O)CNC(=O)[C@@H]1CCCN1C(=O)[C@H](Cc1ccccc1)NC(=O)[C@H](Cc1ccccc1)NC(=O)[C@H](CC(=O)O)NC(=O)[C@H](Cc1cnc[nH]1)NC(=O)[C@H](CCSC)NC(=O)[C@@H](N)CC(=O)O)C(N)=O the results were BLM inh inactive, APE1 inh inconclusive and RECQ1 helicase 11.2µM.
Cc1cccc(-n2c3nc(=O)[nH]c(=O)c-3cc3cc([N+](=O)[O-])ccc32)c1 was read as BLM inh inactive, GLS inh inactive, APE1 inh inactive, PGK inhibitor inactive, RECQ1 helicase inactive and FEN1 inh inconclusive.
Screening CCO[C@@H](Cc1ccc(OCCc2ccc(OS(C)(=O)=O)cc2)cc1)C(=O)O returned GLS inh inactive.
Screening CO[C@@H]1COC(=O)C/C=C\[C@@H](C)[C@H](OC)COC(=O)[C@H](COCc2ccccc2)NC(=O)C/C=C\[C@H]1C returned BLM inh inactive[12.4 µM], APE1 inh inactive[12.4 µM] and RECQ1 helicase inactive[11.5 µM].
`OC(CN1C=CCc2ccccc21)c1ccc(Cl)cc1Cl` (stereo unspecified) gave FEN1 inh inactive.
Screening O=C(O)C1=NN(c2cc(Cl)c(S(=O)(=O)O)cc2Cl)C(=O)C1 returned GLS inh 1.1µM, PGK inhibitor inconclusive and FEN1 inh inconclusive.
CSC1=NC=C(C#N)C2=NC(c3ccc(Cl)cc3)NN12 (stereo unspecified) was read as GLS inh 12.6µM.
For COc1cc2c(NC3CCN(C)CC3)nc(N3CCCN(C)CC3)nc2cc1OCCOCCN1CCCC1 the results were FEN1 inh 20µM.
For CCN(CC)/[N+]([O-])=N/OCOC(=O)C(C)c1ccc2cc(OC(C)=O)ccc2c1 (stereo unspecified) the results were FEN1 inh inactive.
For O=C(Cc1cccs1)N[C@@H]1C(=O)N2C(C(=O)[O-])=C(C[n+]3ccccc3)CS[C@H]12 the results were APE1 inh 28.2µM.
`CCCC[n+]1c2ccccc2cc2ccccc21` gave BLM inh inactive, GLS inh 5.62µM, APE1 inh inactive, PGK inhibitor inactive and FEN1 inh 79.4µM.
For CCOC(=O)c1nn(-c2ccccc2)c(=O)cc1OCC(=O)Nc1cc(C)ccc1OC the results were GLS inh 7.9µM, APE1 inh inactive, PGK inhibitor inactive and FEN1 inh inactive.
Screening O=C(Nc1ccc(Cl)cc1)c1cc2c(cc1O)[nH]c1ccccc12 returned BLM inh inactive, GLS inh 12.6µM, APE1 inh inactive, PGK inhibitor inactive, RECQ1 helicase inactive and FEN1 inh inactive.
`CC(C)C[C@@H](CC(=O)N[C@H](CC(=O)N[C@@H]1CCCC[C@H]1C(=O)N[C@H](CC(=O)N[C@@H](CCC(=O)O)CC(=O)O)Cc1c[nH]c2ccccc12)C(C)C)NC(=O)[C@@H]1CCCC[C@H]1N` gave BLM inh 7.1µM, APE1 inh inactive and RECQ1 helicase inactive.
CC(=O)Nc1ccc(NC2=C/C(=N/S(=O)(=O)c3cccs3)c3ccccc3C2=O)cc1 was read as BLM inh 22µM, GLS inh inactive, APE1 inh inactive, PGK inhibitor inactive, RECQ1 helicase inactive and FEN1 inh inactive.
`COc1ccccc1N1CCN(C(=O)CSc2nc3ccccc3nc2Cc2ccccc2)CC1` gave BLM inh inactive, GLS inh inactive, PGK inhibitor inactive and FEN1 inh inactive.
COc1ccc(OC)c(-c2nc3cc4ccccc4cc3nc2-c2ccccc2)c1 was read as BLM inh inactive, GLS inh inactive, APE1 inh inactive, RECQ1 helicase 3.16µM and FEN1 inh inactive.
`C[C@H]1O[C@@H](O[C@H]2CC[C@@]3(C)C(CC[C@]4(C)C3C=C[C@]35OC[C@@]6(CCC(C)(C)C[C@H]63)[C@@H](O)C[C@]54C)[C@]2(C)CO)[C@H](O)[C@@H](O[C@@H]2O[C@H](CO)[C@@H](O)[C@H](O)[C@H]2O)[C@H]1O` (stereo partly specified) gave GLS inh inactive, APE1 inh 21.2µM, PGK inhibitor inactive and FEN1 inh inactive.
Screening O=C(O)/C(=C\c1cccs1)Sc1nnc(-c2ccc(F)cc2)o1 returned BLM inh inactive, GLS inh inactive, APE1 inh inactive, PGK inhibitor inactive, RECQ1 helicase inactive and FEN1 inh inactive.
O=C(NCC(=O)N1CCN(c2ccccc2O)CC1)C1CCCCC1 was read as GLS inh 5.62µM, APE1 inh inactive, PGK inhibitor inactive and FEN1 inh inactive.
Screening [N-]=C=C1C(=S)NC(=O)[C@H]([n+]2ccccc2)[C@H]1c1ccc(Cl)cc1 returned BLM inh inactive, GLS inh inactive, APE1 inh inconclusive, PGK inhibitor inactive, RECQ1 helicase 31.6µM and FEN1 inh inactive.
`Cc1cc(/C=C2\SC(=S)NC2=O)c(C)n1-c1cccc(O)c1` gave BLM inh inactive, GLS inh inactive, APE1 inh inactive, PGK inhibitor inactive, RECQ1 helicase inactive and FEN1 inh inactive.
COc1ccc(NC(=O)c2ccccc2OCC(=O)Nc2ccc(Br)cc2)cc1 was read as FEN1 inh inactive.
O=c1nc(/C=C/c2cc([N+](=O)[O-])ccc2Cl)cc(C(F)(F)F)[nH]1 was read as BLM inh inactive, GLS inh inactive, APE1 inh inactive, PGK inhibitor inactive, RECQ1 helicase inactive and FEN1 inh inactive.
c1cn(-c2cc(-c3ccc4c(c3)OCO4)ncn2)cn1 was read as BLM inh inactive, APE1 inh 8.91µM and RECQ1 helicase inactive.
`Cn1c(=O)n(Cc2ccccc2)c(=O)c2c1nc1n2CCS1` gave BLM inh inactive, GLS inh 11.2µM, APE1 inh inactive, PGK inhibitor inactive, RECQ1 helicase inactive and FEN1 inh inactive.
`CCN(CC)CCOc1ccc(Br)cc1` gave BLM inh inactive, GLS inh inactive, APE1 inh inactive, RECQ1 helicase inactive and FEN1 inh inactive.
For COc1ccc(-c2nc3ccccc3nc2-c2ccccc2)cc1OC the results were BLM inh inactive, GLS inh inactive, APE1 inh inactive, PGK inhibitor inactive and FEN1 inh inactive.
O=[N+]([O-])c1ccc(-c2cnc3ccccc3n2)cc1 was read as BLM inh inactive, GLS inh inactive, APE1 inh inactive, PGK inhibitor inactive and FEN1 inh inactive.
`CCC(=O)/C=C1/Sc2ccccc2N1CC` gave BLM inh inactive, GLS inh inactive, APE1 inh inactive, PGK inhibitor inactive, RECQ1 helicase inactive and FEN1 inh inactive.
Cc1ccc2nc(-c3ccc(N=Nc4cc(S(=O)(=O)O)c5ccccc5c4O)cc3)sc2c1S(=O)(=O)O was read as FEN1 inh 7.1µM.
